Most compounds without a hit are left out; they make up all but 3.7% or so of the library.
ANO1 block = mouse TMEM16A channel inhibition, primary screen | AID 588511 | 310,000 compounds, 1.2% hits | Q8BHY3 | normalized B-score (activity score, 25-100; higher = stronger inhibition) at 10 µM | HEK293 TMEM16A/YFP iodide influx fluorescence, ionomycin;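 active = ratio plate-corrected score three or more library SD toward inhibition, starting fluorescence score within five deviations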;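 note: score derived from kinetic fluorescence span divided by baseline fluorescence per well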
Kir21 inh = Kir2.1 (mouse) channel inhibition. HEK293-Kir2.1, FluxOR thallium flux fluorescence; hits give low values. B-score at 10 µM. 310,000 compounds, 0.85% hits. P35561;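 active = fluorescence ratio B-score at or below minus 3 SD of library scores, with starting-brightness B-score within 2 SD, cut at about -4.2 in these data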;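 note: channel flux triggered by added potassium and thallium sulfate stimulus; B-score of peak minus minimum fluorescence over baseline after thallium stimulus; more negative B-score means stronger Kir2.1 block with less thallium influx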
GPR7 antagonist = antagonists of human GPR7 (neuropeptides B/W receptor 1); GPR7-expressing cells, fluorescence antagonist assay; P48145; AID 1861; inhibition, % at 4.4 µM; 290,000 compounds, 1.1% hits; in the data active = inhibition above about 16%, passing the limit was not always enough;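 note: cells stimulated with the agonist NPW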
TMEM16A act = activators or potentiators of mouse TMEM16A chloride channel; HEK293 TMEM16A/YFP-H148Q/I152L, iodide quench fluorescence; hits give low values; B-score at 10 µM; 340,000 compounds, 0.3% hits;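 active = fluorescence-ratio B-score plate-corrected deviation score at least 3 library SD below zero, with starting fluorescence score within 5 deviations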;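 note: channel opened by trigger with iodide after compound preincubation; score built on the fluorescence ratio of max minus min over baseline; more negative score means more quench and so TMEM16A activation or potentiation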
CHT allo act = human CHT allosteric activation; 310,000 compounds, 0.49% hits; B-score at 10 µM; Q9GZV3; AID 488977; CHT-expressing cells, membrane potential dye, choline EC20; hits give high values; LV-AA mutant CHT in HEK293 cells;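 active = initial fluorescence not abnormally high and integrated response B-score, plate-corrected, over 3 SD above library mean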
Target sequence (Q9GZV3 whole entry, looked up): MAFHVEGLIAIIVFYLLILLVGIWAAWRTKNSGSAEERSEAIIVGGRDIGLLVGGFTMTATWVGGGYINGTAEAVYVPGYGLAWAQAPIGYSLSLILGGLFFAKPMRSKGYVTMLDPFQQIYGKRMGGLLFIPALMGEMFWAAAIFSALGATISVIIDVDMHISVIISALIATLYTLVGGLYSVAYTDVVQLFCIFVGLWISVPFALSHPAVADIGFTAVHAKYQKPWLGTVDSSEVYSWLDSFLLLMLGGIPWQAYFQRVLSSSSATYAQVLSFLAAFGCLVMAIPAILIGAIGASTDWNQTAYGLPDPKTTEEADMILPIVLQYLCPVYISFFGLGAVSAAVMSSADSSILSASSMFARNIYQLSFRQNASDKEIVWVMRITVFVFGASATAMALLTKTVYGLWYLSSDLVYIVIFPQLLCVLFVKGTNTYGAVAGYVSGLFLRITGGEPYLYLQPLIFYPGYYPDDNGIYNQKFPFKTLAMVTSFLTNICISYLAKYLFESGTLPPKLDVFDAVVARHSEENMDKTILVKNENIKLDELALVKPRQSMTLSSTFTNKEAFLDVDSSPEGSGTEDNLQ
CHT inh = inhibitors of human choline transporter CHT; Q9GZV3; CHT-expressing cells, membrane potential dye, choline response; hits give low values; B-score at 10 µM; 310,000 compounds, 0.86% hits; AID 488975;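 active = B-score over 3 SD under the library average, and starting fluorescence ratio not unusually high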;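 note: choline stimulus applied at its EC90 after an EC20 pre-addition; B-score computed on integrated fluorescence ratio after choline addition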
CHT inh conf = confirmation of human choline transporter CHT inhibitors; shares compounds with CHT inh; CHT-expressing cells, choline membrane potential dye; LV-to-AA substituted CHT, HEK293 cells; CHT activity remaining % of control (hits give low values), % at 10 µM; 2,400 compounds, 70% hits; AID 493221;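 active = choline transporter activity left, mean of duplicates at 10 µM, below buffer-only control mean minus 3 SD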;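 note: depolarization triggered by choline at its EC90 following an EC20 pre-addition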
HEK293 CHT ctr = activity in parental HEK293 cells lacking CHT | shares compounds with CHT inh | membrane potential dye, choline response; active = decrease or increase beyond buffer ±3SD | membrane potential ratio readout (active if shifted either direction beyond buffer ±3SD; no single direction) at 10 µM | 2,400 compounds, 4% hits | AID 493222;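 note: parental cells lack the transporter so any hit is non-specific; ratio is peak minus trough fluorescence over baseline after EC90 choline challenge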
Of the large screens only hits and unclear results are named; the others gave an inactive call (follow-up assays come after a bar, where shown).

COc1ccc(S(=O)(=O)N2CCN=C2SCc2cccnc2)cc1	none
O=C(O)CSCC(=O)Nc1ccc(S(=O)(=O)N2CCCCC2)cc1	none
Cc1[nH]c2ccccc2c1C(=O)CSC(=S)N(C)C1CCCCC1	none
COc1ccc(NC(=O)CN(C)C(=O)C2CCCO2)cc1 (stereo not given)	none (no result: ANO1 block, Kir21 inh, GPR7 antagonist, CHT allo act, CHT inh)
OC(CNCCN1CCNCC1)Cc1ccccc1 (stereo not given)	none (no result: ANO1 block, Kir21 inh, GPR7 antagonist, CHT allo act, CHT inh)
CCN1CCN(c2cc(C)c3cc(NC(=S)N4CCOCC4)ccc3n2)CC1	CHT inh -5.8 | CHT inh conf 39% | HEK293 CHT ctr inactive
CCOc1cc(C(c2c(C)[nH][nH]c2=O)c2c(C)[nH][nH]c2=O)ccc1OC(=O)c1cccc([N+](=O)[O-])c1	none
CCCOc1ccc2ccccc2c1/C=C1\SC(=O)NC1=O	ANO1 block 100, CHT inh -6.39 | CHT inh conf inactive | HEK293 CHT ctr inactive
CCn1c2ccccc2c2nnc(NN)nc21	none
Cc1cc(C)c(NC(=O)COC(=O)c2cccc3c2C(=O)c2ccccc2C3=O)c(C)c1	CHT inh -5.09 | CHT inh conf inactive | HEK293 CHT ctr inactive
CCCn1nc([N+](=O)[O-])c(C(C#N)c2nc3ccccc3s2)c(Cl)c1=O (stereo not given)	ANO1 block 100, CHT inh -14 | CHT inh conf 17% | HEK293 CHT ctr inactive
NC(=O)COC(=O)/C=C/c1cccc(Br)c1	none
CCC/C(O)=C1\C(=O)CCCC1=NCCc1c(C)[nH]c2ccc(C)cc12	none
Cc1ccc(NC(=O)Cn2cc(C=O)c3ccccc32)cc1	none
Cc1ccc(-c2csc(NC(=O)c3ccccc3F)c2C(=O)O)cc1	CHT inh -5.1 | CHT inh conf 45% | HEK293 CHT ctr inactive
Fc1ccc(-c2nc3c(-c4ccccc4)cnn3cc2CCN2CCOCC2)cc1	CHT inh -9.97 | CHT inh conf 21.7% | HEK293 CHT ctr inactive
Fc1ccc(-c2nc3c(-c4ccc(F)cc4)cnn3cc2CCN2CCOCC2)cc1	CHT inh -6.58 | CHT inh conf 58.9% | HEK293 CHT ctr inactive
CN(CCOc1ccc(Cl)cc1)CC(O)c1ccccc1 (stereo not given)	none
O=S(=O)(NCCOc1ccccc1F)c1cccc(Br)c1	none (no result: ANO1 block, Kir21 inh, GPR7 antagonist, CHT allo act, CHT inh)
Cc1c(Cl)cccc1NCC(=O)NN=C1CCCC1	CHT inh -5.07 | CHT inh conf 47.7% | HEK293 CHT ctr inactive
O=C(O)c1ccc2c(c1)N(Cc1ccc(F)cc1)C(=O)c1ccccc1S2	CHT inh -5.2 | CHT inh conf 64% | HEK293 CHT ctr inactive
CN(C)CCN(C(=O)c1ccc(N2C(=O)CCC2=O)cc1)c1nc2cc3c(cc2s1)OCCO3	none (no result: TMEM16A act)
CCc1ccc(C(C)NC(=S)NC2CCCCC2)cc1 (stereo not given)	CHT inh -8.1 | CHT inh conf 49% | HEK293 CHT ctr inactive
CS(=O)(=O)Nc1ccccc1C(=O)NCCSc1ccccc1	CHT inh -6.5 | CHT inh conf 71% | HEK293 CHT ctr inactive
COc1ccccc1N(Cc1cc(=O)[nH]c2ccccc12)C(=O)c1ccc([N+](=O)[O-])cc1	none
CCN(CC)S(=O)(=O)c1cccc(C(=O)NCC2CCCCC2)c1	none
CC1=C(C(=O)OCC(Cl)(Cl)Cl)N2C(=O)C(NC(=O)Cc3ccccc3)C2SC1 (stereo not given)	CHT inh -11.8 | CHT inh conf inactive | HEK293 CHT ctr inactive
CC(=O)Nc1ccc(NC(=O)C(C)OC(=O)C2CCN(S(=O)(=O)c3cccs3)CC2)cc1 (stereo not given)	none
O=[N+]([O-])/C(C(=C(Cl)Cl)N1CCN(Cc2ccccc2)CC1)=C1\NCCN1Cc1ccc(Cl)nc1	CHT inh -13 | CHT inh conf 4.7% | HEK293 CHT ctr inactive
CCOc1ccccc1C(=O)NC(C(=O)Nc1cccnc1)C(C)C (stereo not given)	none
COc1ccc(/C=C/CN2CCCC(CO)(Cc3cccc(Cl)c3)C2)cc1 (stereo not given)	none
CCC(C)(C)NC(=O)C(c1ccccc1F)N(Cc1ccco1)C(=O)c1csnn1 (stereo not given)	CHT inh -5 | CHT inh conf inactive | HEK293 CHT ctr inactive
C=CCn1c(SCc2ccc(F)cc2)nc2c1c(=O)[nH]c(=O)n2C	CHT inh -6.03 | CHT inh conf inactive | HEK293 CHT ctr inactive
O=C1NC(=O)/C(=C/c2cccc3ccccc23)S1	CHT inh -4.99 | CHT inh conf 62.2% | HEK293 CHT ctr inactive
COC(=O)c1ccc(NC(=O)c2ccccc2-c2ccccc2C(=O)O)cc1	none
Cc1ccc(C(=O)NCC(=O)Nc2ccncc2)s1	none
C[C@H](CO)N1C[C@H](C)[C@@H](CN(C)C(=O)Nc2ccc3c(c2)OCO3)Oc2c(NS(=O)(=O)c3ccc(F)cc3)cccc2C1=O	none (no result: ANO1 block, Kir21 inh, GPR7 antagonist, CHT allo act, CHT inh)
CC(C)CSC1=NSC2=NC(=O)/C(=C\c3coc4ccccc4c3=O)C(=N)N12	none
COc1cc(OC)c(C(=O)N(CCc2ccccc2)Cc2ccccc2)cc1OC	none
Clc1c(-c2nnc3n2CCCCC3)sc2ccccc12	CHT inh -5.27 | CHT inh conf 36.0% | HEK293 CHT ctr -8.49
Cc1nc(CN(C)C(=O)c2cc(COc3c(F)cccc3F)on2)cs1	none
COc1ccc(-c2cn3cc(C)ccc3n2)cc1OC	none
CCn1cc(C(=O)N(CCC(C)C)c2c(N)n(Cc3ccccc3)c(=O)[nH]c2=O)c(=O)c2ccc(C)nc21	CHT inh -10.2 | CHT inh conf 49.5% | HEK293 CHT ctr inactive
CCOC(=O)c1sc(NC(=O)CCN2C(=O)c3cccc([N+](=O)[O-])c3C2=O)c(C(=O)OCC)c1C	CHT inh -7.41 | CHT inh conf 56.2% | HEK293 CHT ctr inactive
COc1ccccc1NC(=O)/C(C#N)=C/c1ccc(OCCN2CCOCC2)c(OC)c1	CHT inh -6 | CHT inh conf inactive | HEK293 CHT ctr inactive
COc1cc(F)ccc1CN1CCC(C(=O)Nc2ccc(Oc3ccccc3)nc2)CC1	none
O=C(C1CCN(S(=O)(=O)c2ccc3ccccc3c2)CC1)N1CCN(c2ncccn2)CC1	CHT inh -6 | CHT inh conf 39% | HEK293 CHT ctr inactive
Fc1ccc(NC(=S)NCc2cccs2)cc1	none
CCCn1c(SCc2cc(=O)oc3ccc4ccccc4c23)n[nH]c1=O	CHT inh -5.38 | CHT inh conf inactive | HEK293 CHT ctr inactive

From PubChem
